Measurements as given in PubChem BioAssay AID1220 (Sanford-Burnham Center for Chemical Genomics, 2008).
The campaign covered roughly 190,000 compounds. About 1,300 (0.68%) were called active. No stated cut-off is given here; in the data, active means inhibition above about 50%; inactive means the rest. What follows is part of a selection rich in actives, with near analogues and random picks from the rest.

target: Mannose-6-phosphate isomerase (Homo sapiens) (UniProt P34949); test: human PMI inhibitors, high substrate, primary screen, biochemical, fluorescence intensity, high mannose 6-phosphate (AID 1220); conditions: recombinant PMI enzyme, coupled fluorescence intensity; at 20 µM; stronger effect = higher value
Sequence (P34949 whole entry, looked up): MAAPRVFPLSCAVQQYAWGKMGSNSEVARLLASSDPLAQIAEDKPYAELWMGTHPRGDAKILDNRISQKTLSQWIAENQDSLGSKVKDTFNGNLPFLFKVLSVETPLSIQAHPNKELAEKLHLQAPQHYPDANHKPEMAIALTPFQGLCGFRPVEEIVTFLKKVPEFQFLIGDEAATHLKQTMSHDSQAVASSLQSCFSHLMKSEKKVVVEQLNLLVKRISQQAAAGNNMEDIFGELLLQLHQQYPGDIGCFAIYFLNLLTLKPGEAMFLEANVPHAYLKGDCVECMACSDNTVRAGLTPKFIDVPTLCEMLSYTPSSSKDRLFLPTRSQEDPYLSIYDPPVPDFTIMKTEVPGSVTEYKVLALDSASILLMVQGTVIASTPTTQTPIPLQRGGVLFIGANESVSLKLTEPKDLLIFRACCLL

inhibition, inactive:
CCC1(CC)C(=O)N=C2c3ccccc3C(=O)N21 -2.6%
Oc1ccc2oc3c(c2c1/C=N/n1cnnc1)CCCC3 9.3%
COc1ccc(CCn2c(N)c(C(=O)NCc3ccco3)c3nc4ccccc4nc32)cc1 48.2%
CCCOc1ccc(N2C(=O)CC(N3CCC(O)(c4cccc(C(F)(F)F)c4)CC3)C2=O)cc1 (centres undefined) 7.5%
COc1cc(C(=O)NCCSc2ccc(Br)cc2)cc(OC)c1OC 5.3%
Cc1nc([N+](=O)[O-])c(C(=O)OCc2ccccc2Br)n1C -9.7%
CCNc1nc(NCC)nc(C(=O)NN)n1 -16.1%
O=C(Nc1ccc([N+](=O)[O-])cc1)C1C(c2ccccc2)=C1c1ccccc1 1.6%
COc1ccc(NC(=O)c2onc(C)c2Cl)cc1OC -15%
COc1ccc(-n2c(N)c(C(=O)NCC3CCCO3)c3nc4ccccc4nc32)c(OC)c1 (centres undefined) 45%
COC(=O)C1=C(C)N(CCc2ccc(OC)c(OC)c2)C(=O)/C1=C\c1ccc(O)cc1 6%
Cc1ccc(S(=O)(=O)NCC(=O)NCC(=O)OCC(=O)N2CC(=O)Nc3ccccc32)cc1C 13.9%
CS(=O)(=O)c1ccc(C(=O)N2CCc3ccccc3C2)cc1 -6.6%
Cc1cccc(OCC(=O)OCC(=O)c2c(N)n(C)c(=O)n(C)c2=O)c1C 3.8%
COCCOC(=O)C1=C(C)N=C2SCCC(=O)N2C1c1cccc(Br)c1 (centres undefined) 1.8%
O=C(NCc1ccncc1)C1=NN(c2ccccc2)C(=O)CC1 -91.4%
COC(=O)c1cc(C(=O)OC)cc(-n2c(C)cc(C(=O)COC(=O)CNS(=O)(=O)c3ccc(C)cc3)c2C)c1 6.4%
Cc1ccc(NC2=C(Cl)C(=O)c3ccccc3C2=O)cc1 41.8%
CCC(CO)NCc1ccc(OCC(=O)Nc2cccc(C(F)(F)F)c2)c(OC)c1 (centres undefined) -1.3%
O=c1c2ccccc2ncn1Cc1cccc2ccccc12 7.1%
CC1CCCN(Cc2nc3c(c(=O)n(C)c(=O)n3C)n2CCc2ccccc2)C1 (centres undefined) 5.2%
COC(=O)C1CCN(Cc2ccc(OCCCN3CCN(c4ccc([N+](=O)[O-])cc4)CC3)cc2)CC1 14%
COc1ccc(CN2CCN(Cc3csc(C(C)=O)c3)CC2CCO)c(C)c1C (centres undefined) -1.9%
Nn1cnnc1SCC(=O)Nc1ccc2c(c1)OCCO2 9.6%
Cc1ccc(NC2=C(NC(=O)c3ccccc3)C(=O)c3ccccc3C2=O)cc1Cl 14%
CC(C)CC(=O)NC(=S)Nc1ccc(S(=O)(=O)N2CCCC2)cc1 -1%
CCOC(=O)c1cc2occc2n1CC(=O)Nc1ccc(OC)cc1OC 9%
Cc1c(NC(=O)COc2cccc3c2OC(C)(C)C3)c(=O)n(-c2ccccc2)n1C -6.1%
CCN(CC)C(=O)N1c2ccccc2CC(N(CC)CC)c2ccccc21 (centres undefined) -19.4%
COc1ccc(C(=O)NCc2ccc(Cl)c(Cl)c2)cc1OC -0.1%
O=C(O)C1=C[C@@H](c2ccc3c(c2)OCO3)C[C@@H](OCCCCO)O1 4%
CCOC(=O)Cn1nc(C)n(-c2c(C)cccc2C)c1=O 8.1%
Nc1cc(Cl)ccc1N1CCCC1 36.3%
O=S(=O)(c1ccc(NC(=S)Nc2ccccc2)cc1)N1CCOCC1 -2.7%
Oc1ccc(CCC2CCCCN2Cc2nc(C3CC3)no2)cc1 (centres undefined) 5.5%
CCCCC(=O)NC1(C(F)(F)F)C(=O)N(Cc2ccco2)C(C)=C1C(=O)OC (centres undefined) 2.6%
N#Cc1cc2c(nc1SC1CC(=O)N(c3ccccc3)C1=O)CCC2 (centres undefined) 35.2%
COc1ccc(CN2CCCC(CNC(=O)c3ccc(F)cc3)C2)c(F)c1 (centres undefined) -6%
CC(=O)c1cc2c(C)cc(=O)oc2cc1O 11.3%
CCCNC(=O)c1ccc2nc(-c3ccccc3)c(-c3ccccc3)nc2c1 11.1%
CC(C)c1ccccc1NC(=O)COC(=O)CNC(=O)c1ccc(Br)cc1 4.8%
CN(C)C=Nc1ncc2c3ccccc3n(CCN(C)C)c2c1C#N 17.9%
Cc1c(C(=O)NCC2CCCO2)oc2ccc3c(c12)C(=O)CC(C)(C)O3 (centres undefined) 7.4%
c1ccc(CCNc2ncnc3ccccc23)cc1 6.3%
CCCCc1nnc(NC(=O)CSc2nc(=O)cc(N)n2-c2ccccc2)s1 0.8%
COc1ccc2c(c1)CCc1c(C(=O)NCc3ccc(F)cc3)noc1-2 9.9%
Cc1nc2ccc(NC(=O)/C=C/C(=O)O)cc2nc1C 42.9%
COc1cccc2c1C(=O)c1ccc3ccccc3c1C2=O -81.6%
COC(=O)C1Sc2[nH]c(=O)sc2C(c2ccc(Cl)cc2)C1C(=O)OC (centres undefined) 34.7%
O=C(COc1ccc(Br)cc1)NCCO 8.7%
COc1ccc(CN2CCN(C(=O)CC(C)C)CC2)cc1OC -3.1%
Cc1cccc(NS(=O)(=O)c2ccc(Br)s2)n1 -4.4%
CCN1CCN(c2nc(-c3ccncc3)nc3ccccc23)CC1 6.3%
O=C(NCc1ccco1)C1CCN(c2nc3ccccc3n2Cc2ccccc2F)CC1 25.8%
O=C(CCc1nnc(CCCc2ccccc2)o1)NCCc1ccccc1 -1.7%
CCc1ccc(O)c(N=Cc2ccccc2O)c1 23.3%
Cc1ccc(C)c(NC(=O)c2nc(-c3ccccc3)n(-c3ccccc3)n2)c1 16.2%
COc1cc(CN2CCN(Cc3ccc(C)cc3)C(CCO)C2)ccc1O (centres undefined) 14.3%
Cc1noc(C)c1S(=O)(=O)Nc1ccc(C(=O)NCCc2ccccc2)cc1 3.4%
O=C(C1CC1)N1CCc2cc(Br)cc(S(=O)(=O)NC3CCCCC3)c21 2.5%
CNCC(O)COc1cccc(OC)c1 (centres undefined) 9.8%
COc1ccccc1NC(=O)c1cnc(Nc2ccccc2OC)c2ccccc12 6.4%
COc1ccc2c(c1)OC13CCN(C)CC1C2C(C(=O)c1ccc(F)cc1)C(=O)N3 (centres undefined) -3.5%
Cc1cc(NC(=O)c2ccco2)ncc1NC(=O)CCc1ccccc1 34.9%
Fc1cccc(Cl)c1/C=N/Nc1c(Cl)cncc1Cl 8.5%
CCOC(=O)c1ccc(S(=O)(=O)Nc2ccc3cn[nH]c3c2)cc1 24.1%
CC(=O)c1cn(CC(=O)Nc2ccc(C)cc2C)c2ccccc12 -0.4%
CN=C1SC(CC(=O)Nc2cc(Cl)ccc2Cl)C(=O)N1C (centres undefined) -9.7%
Cc1cc2ccccn2c1C(=O)c1ccc(Cl)c([N+](=O)[O-])c1 3.4%
CCOc1cc(NC(=S)NCC2CCCO2)c(OCC)cc1NC(=O)CC (centres undefined) 6.9%
COc1ccc2c(c1)C1=NN(/C(C)=C/C(C)=O)C(c3cccc(F)c3)C1CC2 (centres undefined) 44.9%
COC(=O)c1cccc(NC(=S)N2CCN(c3ccccc3F)CC2)c1 4.7%
CCc1nc2c(sc3nc4c(cc32)COC(C)(C)C4)c(=O)n1CCN(CC)CC 3.8%
Cc1ccccc1-c1nsc(SCC(=O)Nc2ccc3c(c2)OCO3)n1 14.2%
CCn1c(=O)c(C(=O)CN2CCN(S(=O)(=O)c3ccccc3)CC2)c(N)n(Cc2ccccc2)c1=O 0.5%
CN1c2ccccc2N(C)C1(C)c1ccccc1 31.1%

inhibition, active:
COc1cccc(C=NCC(C)N=Cc2cccc(OC)c2O)c1O (centres undefined) 52.3%
Cc1c(Cc2ccccc2)c(=O)oc2cc(O)cc(O)c12 58.5%
CCOC(=O)/C(=C/c1ccc(OC(=O)c2ccncc2)cc1)C(C)=O 61.4%
Cc1ccc(Nc2c([N+](=O)[O-])ccc3c2=NC2(CCCCC2)N=3)cc1 50.8%
Nc1c(C(=O)NCC2CCCO2)c2nc3ccccc3nc2n1-c1ccccc1 (centres undefined) 60.3%
O=C1/C(=C/c2ccco2)CCc2ccccc21 56.9%
CC(C)C(c1nnnn1Cc1ccc(F)cc1)N1CCN(c2ccc(O)cc2)CC1 (centres undefined) 66.2%
COc1cc(C2CC(=O)N3CN(Cc4ccco4)CSC3=C2C#N)ccc1OCc1ccccc1 (centres undefined) 74.4%
C=CCOc1cc(OC)c(OC)c(OC)c1 54.8%
CCOc1ccccc1CNc1ccc(O)cc1 59.4%
CC(C)CC1C(C#N)=C(N)OC2=C1C(=O)CC(c1ccccc1)C2 (centres undefined) 57%
CCOC(=O)c1cc2c(ccn2C)n1Cc1ccc(Cl)cc1 52.4%
Cc1ccc(-c2ccc(=O)n(CC(=O)NCCN3CCCCC3C)n2)cc1 (centres undefined) 60.7%
NC(=O)C1=C[C@@H](c2ccc(Br)cc2)C[C@@H](OCCCCO)O1 66.1%
COc1ccc2c(c1)CCc1sc(NC(=O)c3ccco3)nc1-2 60.6%
Nc1ccc2c3c(cccc13)CC2 64.4%
C=CCNC(=S)Nc1cccc2[nH]ncc12 52.5%
COc1cc(CN2CCN(S(=O)(=O)c3ccc(NC(C)=O)cc3)CC2)cc(OC)c1O 50.8%
